Measured values reported in PubChem BioAssay AID624500 (National Center for Advancing Translational Sciences (NCATS), 2012).
Records with an inconclusive call do not appear. Active and inactive are the calls of the source. Calls follow the shape of the dose curve; as a rule, active = well fitted inhibition curve with a large enough effect; inconclusive = small, poorly fitted or top-dose-only effect; inactive = flat fitted curve, though single readings scatter.

Target: D(3) dopamine receptor (Homo sapiens) (UniProt P35462)
Sequence (P35462 whole entry, looked up): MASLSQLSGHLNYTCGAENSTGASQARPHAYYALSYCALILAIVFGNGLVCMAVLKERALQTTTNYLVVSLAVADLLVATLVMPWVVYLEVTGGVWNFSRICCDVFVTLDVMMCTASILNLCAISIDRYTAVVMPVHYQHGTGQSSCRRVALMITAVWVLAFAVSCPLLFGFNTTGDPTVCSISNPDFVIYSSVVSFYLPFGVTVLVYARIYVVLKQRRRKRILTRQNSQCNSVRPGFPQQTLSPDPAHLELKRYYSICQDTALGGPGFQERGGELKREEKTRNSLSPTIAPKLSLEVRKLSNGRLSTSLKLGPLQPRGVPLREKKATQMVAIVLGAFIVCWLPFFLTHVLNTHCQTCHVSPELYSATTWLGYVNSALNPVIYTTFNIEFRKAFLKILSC
Assay: HTS Assay for Allosteric Antagonists of the Human D2 Dopamine Receptor: SAR in D3 Beta Arrestin Assay
Details: DiscoveRx PathHunter D3 beta-arrestin, luminescence, 90 min; series mostly up to 57.1 µM
Source text: There is great interest in identifying small molecule ligands for G-protein coupled receptors (GPCRs) as nearly 50% of all FDA-approved drugs target these important receptor proteins. […] Amongst the dopamine receptors (DARs), the D2 is arguably one of the most validated drug targets in neurology and psychiatry. For instance, all receptor-based antiparkinsonian drugs primarily work via stimulating the D2 DAR, whereas all FDA-approved antipsychotic agents are antagonists of this receptor. The D2 DAR is also therapeutically targeted in other disorders such as restless legs syndrome, tardive dyskinesia, Tourette's syndrome, and hyperprolactinemia. […] This is an selectivity assay to test the lead compounds against the D3 receptor, using a beta arrestin assay. NIH Molecular Libraries Probe Production Network [MLPCN] NIH Chemical Genomics Center [NCGC] Grant: NS0676421 PI Name: David Sibley, National Institutes of Neurological Disorders and Stroke
DiscoveRx D3 cells were thawed from frozen stock and seeded at 2,100 cells/ 3 uL/well media (DiscoveRx Plating Reagent 2) with MultiDrop Combi dispenser (Thermo Scientific, Logan, UT) onto white tissue culture treated 1536-well Aurora plates (Brooks Automation, Chelmsford, MA) and allowed to attach overnight at 37 deg C, 5% CO2. Next, 23 nL/well of compound solutions in DMSO were added with a pintool transfer (Kalypsis, San Diego, CA). As the positive control, 1 uL/well dopamine (EC100, 57 uM final concentration) diluted in buffer (HBSS + 10 mM HEPES + SMB + 0.1% Tween-20) was dispensed to 1 column of each plate. The rest of the plate was dispensed with buffer only, 1 uL/well as well. The cells were stimulated by compounds or dopamine control for 90 minutes at 37 deg C, 5% CO2, after which 1.5 ul/well of DiscoveRx detection reagent was added with BioRAPTR FRD dispenser. The detection reagent was prepared by mixing of Galacton Star Substrate, Emerald II solution and PathHunter buffer (supplied by the assay kit) together at 1:5:19 proportion accordingly just prior to dispensing. The plates were incubated at ambient temperature for 1 hour and then the luminescent signal was read on ViewLux plate reader (PerkinElmer, Waltham, MA).

Potency, inactive:
CN1C(=O)c2ccccc2[S@@](=O)c2ccc(C(=O)NCCc3cccs3)cc21

Potency, active:
CCN1C(=O)c2ccccc2[S@](=O)c2ccc(C(=O)NCc3ccc(C#N)cc3)cc21 1.62 µM
CCN1C(=O)c2ccccc2[S@](=O)c2ccc(C(=O)N[C@H](C)c3ccc(Br)cc3)cc21 9.13 µM
CN1C(=O)c2ccccc2S(=O)c2ccc(C(=O)NCCc3cccs3)cc21 (stereo not drawn) 20.4 µM
CCN1C(=O)c2ccccc2[S@](=O)c2ccc(C(=O)NCc3ccc(OC)cc3)cc21 2.89 µM
CN1C(=O)c2ccccc2[S@](=O)c2ccc(C(=O)NCc3ccc(Cl)cc3)cc21 10.2 µM
OC1(c2ccc(Cl)cc2)CCN(Cc2c[nH]c3ccccc23)CC1 0.0646 µM
CN1C(=O)c2ccccc2[S@](=O)c2ccc(C(=O)NCCN3CCCC3)cc21 4.58 µM
CCN1C(=O)c2ccccc2S(=O)c2ccc(C(=O)NCc3ccc(OC)cc3)cc21 (stereo not drawn) 5.76 µM
CN1C(=O)c2ccccc2[S@](=O)c2ccc(C(=O)NCCc3cccs3)cc21 12.9 µM
CN1C(=O)c2ccccc2[S@](=O)c2ccc(C(=O)NCc3ccc(Br)cc3)cc21 4.58 µM
CN1C(=O)c2ccccc2[S@](=O)c2ccc(C(=O)NCc3cccnc3)cc21 14.5 µM
CCN1C(=O)c2ccccc2[S@](=O)c2ccc(C(=O)NCc3ccc(F)cc3)cc21 3.24 µM
